Data from PubChem BioAssay (NCATS).
Inconclusive results are not listed. Activity calls are given as the source filed them. The call rests on the fitted dose curve; in most records, active means well fitted curve in the direction sought with a large enough effect; inconclusive means small, poorly fitted or top-dose-only effect, or another doubt; inactive means no such curve, though single readings can be large; an effect the other way counts as inactive or inconclusive.

Key:
[1] = Quantitative High-Throughput drug screen in 47 multiple myeloma cell lines against the NCATS MIPE library collection: JIM3_ECACC cell viability assay (AID 1918963; further: nearly all actives have a fitted effect of over 35% in size)
In short: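 Steps: seed 500 cells per well; pin-transfer MIPE 4.0 library; incubate 48 h at 37C, 5% CO2, humidified; add CellTiter-Glo, 5 min room temperature; read luminescence.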

[2] = Quantitative High-Throughput drug screen in 47 multiple myeloma cell lines against the NCATS MIPE library collection: INA6_PLB cell viability assay (AID 1918965; further: nearly all actives have a fitted effect of over 55% in size)
In short: (§1)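 CellTiter-Glo luminescence (ATP) after 48 h compound exposure, 37C/5% CO2; 500 cells/well; MIPE 4.0 approved/investigational drugs pinned in; DMSO = 100%, media only = 0% viability.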

[3] = Quantitative High-Throughput drug screen in 47 multiple myeloma cell lines against the NCATS MIPE library collection: JJN3_DSMZ cell viability assay (AID 1918966; further: nearly all actives have a fitted effect of over 50% in size)
In short: (§2)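 CellTiter-Glo ATP luminescence gave viability after 48 h compound treatment at 37C of 500 multiple myeloma cells per well. Normalisation used DMSO-only wells as 100% and media-only wells as 0% viability; primary qHTS of approved and investigational drugs.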

[4] = Quantitative High-Throughput drug screen in 47 multiple myeloma cell lines against the NCATS MIPE library collection: H1112_PLB cell viability assay (AID 1918967; further: nearly all actives have a fitted effect of over 30% in size)
In short: as §2

[5] = Quantitative High-Throughput drug screen in 47 multiple myeloma cell lines against the NCATS MIPE library collection: Karpas25_ECACC cell viability assay (AID 1918968; further: nearly all actives have a fitted effect of over 35% in size)
In short: as §2

[6] = Quantitative High-Throughput drug screen in 47 multiple myeloma cell lines against the NCATS MIPE library collection: KMS12BM_JCRB cell viability assay (AID 1918971); further: nearly all actives have a fitted effect of over 35% in size
In short: (§3)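 Relative luminescence from CellTiter-Glo served as the viability signal, referenced to DMSO-treated (100%) and cell-free medium (0%) controls. Treatment lasted 48 hours at 37C with 500 cells per well.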

[7] = Quantitative High-Throughput drug screen in 47 multiple myeloma cell lines against the NCATS MIPE library collection: KMS20_JCRB cell viability assay (AID 1918973); further: nearly all actives have a fitted effect of over 45% in size
In short: as §2

[8] = Quantitative High-Throughput drug screen in 47 multiple myeloma cell lines against the NCATS MIPE library collection: MOLP8_DSMZ cell viability assay (AID 1918977); further: nearly all actives have a fitted effect of over 45% in size
In short: (§4)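 500 cells/well; MIPE 4.0 drugs pin-transferred; 48 h, 37C, 5% CO2. CellTiter-Glo, 5 min RT, luminescence. Controls: DMSO 100%, media 0%.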

[9] = Quantitative High-Throughput drug screen in 47 multiple myeloma cell lines against the NCATS MIPE library collection: NCIH929_DSMZ cell viability assay (AID 1918978); further: nearly all actives have a fitted effect of over 35% in size
In short: as §4

[10] = Quantitative High-Throughput drug screen in 47 multiple myeloma cell lines against the NCATS MIPE library collection: MM1S_ATCC cell viability assay (AID 1918980); further: nearly all actives have a fitted effect of over 45% in size
In short: as §4

[11] = Quantitative High-Throughput drug screen in 47 multiple myeloma cell lines against the NCATS MIPE library collection: MM1R_ATCC cell viability assay (AID 1918981); further: nearly all actives have a fitted effect of over 35% in size
In short: as §4

[12] = Quantitative High-Throughput drug screen in 47 multiple myeloma cell lines against the NCATS MIPE library collection: KMS12PE_JCRB cell viability assay (AID 1918972); further: nearly all actives have a fitted effect of over 30% in size
In short: as §1

[13] = Quantitative High-Throughput drug screen in 47 multiple myeloma cell lines against the NCATS MIPE library collection: KMS26_JCRB cell viability assay (AID 1918975); further: nearly all actives have a fitted effect of over 45% in size
In short: as §3

[14] = Quantitative High-Throughput drug screen in 47 multiple myeloma cell lines against the NCATS MIPE library collection: KMS27_JCRB cell viability assay (AID 1918970); settings: KMS27 myeloma cells, CellTiter-Glo ATP viability, 48 h; viability (% of DMSO): at 45.8 µM (top of the series); further: nearly all actives have a fitted effect of over 30% in size
In short: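 Each line is seeded at 500 cells per well and treated with library compounds for 48 hours under 37 °C, 5% CO2. CellTiter-Glo is then added for 5 min at room temperature before median relative luminescence is recorded.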

[15] = Quantitative High-Throughput drug screen in 47 multiple myeloma cell lines against the NCATS MIPE library collection: MMM1_PLB cell viability assay (AID 1918976); further: nearly all actives have a fitted effect of over 35% in size
In short: as §4

[16] = Quantitative High-Throughput drug screen in 47 multiple myeloma cell lines against the NCATS MIPE library collection: OCIMY1_PLB cell viability assay (AID 1918979); further: nearly all actives have a fitted effect of over 35% in size
In short: as §4

[17] = Quantitative High-Throughput drug screen in 47 multiple myeloma cell lines against the NCATS MIPE library collection: KMS21BM_JCRB cell viability assay (AID 1918974); settings: ATP luminescence, 48 h; viability: at 45.8 µM (top of the series)
In short: as §2
Potency means the concentration at half of the fitted maximal effect.

| Compound | Potency [1] | Potency [2] | Potency [3] | Potency [4] | Potency [5] | Potency [6] | Potency [7] | Potency [8] | Potency [9] | Potency [10] | Potency [11] | Potency [12] | Potency [13] | Potency [14] | Potency [15] | Potency [16] | Potency [17] |
| --- | --- | --- | --- | --- | --- | --- | --- | --- | --- | --- | --- | --- | --- | --- | --- | --- | --- |
| COc1ccc(S(=O)(=O)Nc2cccnc2Nc2ccc(O)cc2)cc1 | 0.0526 µM (active) | 0.0833 µM (active) | 1.32 µM (active) | 0.105 µM (active) | 0.235 µM (active) | 0.0743 µM (active) | 0.0833 µM (active) | 1.18 µM (active) | 1.18 µM (active) | 0.209 µM (active) | 0.105 µM (active) |  |  |  |  |  |  |
| O=C(NC1CC1)c1cccc(-c2ccc3c(NC(=O)C4CC4)n[nH]c3c2)c1 | 11.8 µM (active) | 5.26 µM (active) |  | 6.62 µM (active) |  | 8.33 µM (active) |  |  | 16.6 µM (active) | 0.332 µM (active) | 1.48 µM (active) | inactive | 2.64 µM (active) |  |  |  |  |
| CN1CCc2c(c3ccccc3n2Cc2ccc(C(=O)NO)cc2)C1 | 23.5 µM (active) | 4.69 µM (active) | 18.7 µM (active) | 16.6 µM (active) | 10.5 µM (active) | 16.6 µM (active) |  |  | 10.5 µM (active) | 16.6 µM (active) | 16.6 µM (active) |  | 20.9 µM (active) |  |  |  |  |
| NC[C@H]1O[C@H](O[C@H]2[C@@H](O)[C@@H](O[C@H]3O[C@H](CO)[C@@H](O)[C@H](N)[C@@H]3O)[C@H](N)C[C@@H]2N)[C@H](N)C[C@H]1O | inactive |  | 1.87 µM (active) | inactive | inactive |  | inactive |  | inactive | inactive | inactive |  | inactive | inactive | 2.09 µM (active) | inactive |  |
| C[N+](C)([O-])CCNc1ccc(NCC[N+](C)(C)[O-])c2c1C(=O)c1c(O)ccc(O)c1C2=O | inactive | 16.6 µM (active) |  | inactive | inactive | 18.7 µM (active) |  |  | inactive | 20.9 µM (active) | 18.7 µM (active) | inactive |  | inactive |  | inactive | inactive |
| C[N+]1(C)[C@@H]2C[C@@H](OC(=O)C(O)(c3cccs3)c3cccs3)C[C@H]1[C@@H]1O[C@@H]12 | inactive | inactive | inactive | inactive | inactive |  | inactive | inactive | inactive |  |  | inactive |  | inactive |  | inactive |  |
| CC(C)c1cnn2c(NCc3ccccc3)cc(NCCCCCCN)nc12 | 20.9 µM (active) | 26.4 µM (active) | 23.5 µM (active) |  |  | 26.4 µM (active) |  |  |  | 3.32 µM (active) | 20.9 µM (active) | 18.7 µM (active) | 14.8 µM (active) | 18.7 µM (active) | 18.7 µM (active) |  | 23.5 µM (active) |
| CC(C)[C@H](CO)Nc1nc(Nc2cccc(Cl)c2)c2ncn(C(C)C)c2n1 | 18.7 µM (active) | 18.7 µM (active) |  | 26.4 µM (active) | 26.4 µM (active) | 20.9 µM (active) | 20.9 µM (active) | 18.7 µM (active) | 18.7 µM (active) | 5.9 µM (active) | 18.7 µM (active) |  | 23.5 µM (active) |  | 26.4 µM (active) | 23.5 µM (active) |  |
| Cn1cc(-c2ccc3ncc(Cc4ccc5ncccc5c4)n3n2)cn1 | 16.6 µM (active) | 13.2 µM (active) |  | inactive | inactive |  |  | inactive | inactive | inactive | inactive |  | inactive |  |  | inactive |  |
| NC(=O)c1ncn([C@@H]2O[C@H](CO)[C@@H](O)[C@@H]2O)c1O | inactive | inactive |  | inactive | inactive | inactive | inactive | inactive |  | inactive | inactive | inactive |  |  | 2.64 µM (active) | inactive |  |
| Cc1cncc2cccc(S(=O)(=O)N3CCCN(C(=O)CN)C[C@@H]3C)c12 | inactive | 16.6 µM (active) |  | 20.9 µM (active) |  | inactive |  | inactive |  |  | inactive | 16.6 µM (active) | inactive | 0.418 µM (active) |  |  |  |
| COc1cc2c(cc1O)CCC1C2CC[C@@]2(C)C1CC[C@@H]2O (stereo partly specified) | 1.32 µM (active) | 1.66 µM (active) | 8.33 µM (active) |  | 2.96 µM (active) | 1.18 µM (active) |  |  | 7.43 µM (active) | 4.69 µM (active) |  |  |  |  | 6.62 µM (active) | 3.32 µM (active) |  |
| NC1=N[C@H]2[C@H](CS[C@H]2CCCCC(=O)O)N1 | inactive | inactive |  | inactive | inactive | inactive |  | inactive |  | inactive |  |  | inactive | inactive |  | inactive |  |
| Cc1ccccc1C(=O)Nc1ccc(C(=O)N2CCCC(O)c3cc(Cl)ccc32)c(C)c1 (stereo unspecified) | inactive |  | 13.2 µM (active) | inactive | 14.8 µM (active) | inactive |  | inactive |  |  |  |  |  |  |  | inactive |  |
